The campaign covered roughly 5,600 compounds. About 390 (7%) showed an effect of 50% or more. For the sample, strong results were picked, then their nearest neighbours and some compounds at random.
target: T1, Protein deacetylase HDAC6 (Homo sapiens) (UniProt Q9UBN7); conditions: at 10 µM
T1 sequence (whole entry): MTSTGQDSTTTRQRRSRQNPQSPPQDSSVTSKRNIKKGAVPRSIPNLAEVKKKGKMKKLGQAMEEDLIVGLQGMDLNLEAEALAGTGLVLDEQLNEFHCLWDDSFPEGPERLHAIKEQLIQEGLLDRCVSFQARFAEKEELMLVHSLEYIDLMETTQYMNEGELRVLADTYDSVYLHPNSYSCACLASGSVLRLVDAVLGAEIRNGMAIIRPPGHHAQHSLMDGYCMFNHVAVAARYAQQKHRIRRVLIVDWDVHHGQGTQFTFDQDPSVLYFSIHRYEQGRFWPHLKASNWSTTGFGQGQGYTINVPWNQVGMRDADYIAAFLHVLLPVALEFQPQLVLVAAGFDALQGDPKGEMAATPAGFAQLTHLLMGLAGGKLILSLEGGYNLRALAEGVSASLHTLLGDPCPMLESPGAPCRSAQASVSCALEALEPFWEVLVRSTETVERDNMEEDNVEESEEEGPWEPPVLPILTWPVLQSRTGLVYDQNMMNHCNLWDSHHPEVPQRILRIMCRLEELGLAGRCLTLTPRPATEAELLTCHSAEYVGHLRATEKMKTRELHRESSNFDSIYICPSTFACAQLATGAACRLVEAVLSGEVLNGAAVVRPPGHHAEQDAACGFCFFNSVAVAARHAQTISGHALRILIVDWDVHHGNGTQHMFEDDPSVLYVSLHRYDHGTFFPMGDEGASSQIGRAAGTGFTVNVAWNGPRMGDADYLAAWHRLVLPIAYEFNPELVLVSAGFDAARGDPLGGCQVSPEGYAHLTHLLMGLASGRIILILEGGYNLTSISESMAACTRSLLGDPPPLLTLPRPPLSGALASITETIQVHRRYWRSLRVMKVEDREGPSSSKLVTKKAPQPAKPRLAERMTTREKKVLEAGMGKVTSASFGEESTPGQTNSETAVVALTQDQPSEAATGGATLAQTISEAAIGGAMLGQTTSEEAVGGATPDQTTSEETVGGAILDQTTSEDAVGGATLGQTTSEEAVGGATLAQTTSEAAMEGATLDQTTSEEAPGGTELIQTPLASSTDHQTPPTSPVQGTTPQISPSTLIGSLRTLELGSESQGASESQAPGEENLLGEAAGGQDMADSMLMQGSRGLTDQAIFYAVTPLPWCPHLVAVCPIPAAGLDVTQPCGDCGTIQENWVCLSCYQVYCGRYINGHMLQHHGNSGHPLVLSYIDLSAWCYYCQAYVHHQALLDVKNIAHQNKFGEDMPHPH

Row | SMILES | inhibition [%]
1 | CCCCCCCCCCCCCCCCCCCCCC(=O)O | -9.27
2 | Oc1ccc(/C=C/c2cc(O)cc(O)c2)cc1 | 97
3 | O=C(O)[C@@H](S)[C@@H](S)C(=O)O | 28.7
4 | NC(=O)N/N=C/c1ccc(Oc2ccc(F)cc2)cc1 | 2.96
5 | FC(F)(F)c1cc(NC(=S)Nc2ccc(Br)cc2-c2nnn[nH]2)cc(C(F)(F)F)c1 | 74.5
6 | CC(=O)N(O)C/C=C/c1cccc(Oc2ccccc2)c1 | 9.26
7 | CSCC[C@H](NC(=O)[C@H](CC(C)C)NC(=O)CNC(=O)[C@H](Cc1ccccc1)NC(=O)[C@H](Cc1ccccc1)NC(=O)[C@H](CCC(N)=O)NC(=O)[C@H](CCC(N)=O)NC(=O)[C@@H]1CCCN1C(=O)[C@H](CCCCN)NC(=O)[C@@H]1CCCN1C(=O)[C@@H](N)CCCN=C(N)N)C(N)=O | 37.9
8 | N[C@H](Cc1c[nH]c2ccccc12)C(=O)O | 12
9 | Nc1ncnc2c1nc(Br)n2[C@@H]1O[C@@H]2COP(=O)(O)O[C@H]2[C@H]1O | 4.67
10 | Cc1cc(C)cc(NC(=O)Nc2ccc(OS(N)(=O)=O)cc2)c1 | 44.5
11 | O=C(O)c1cc([N+](=O)[O-])ccc1NCCCc1ccccc1 | 109
12 | CCN(CC)C(=O)Nc1ccc(OCC(O)CNC(C)(C)C)c(C(C)=O)c1 (stereo not drawn) | 103
13 | COc1ccc(-c2oc3cc(OC)ccc3c2C(=O)c2ccc(C#N)cc2)cc1 | 1.66
14 | CC(=O)O[C@H]1CC[C@@]2(C)C(=CC[C@@H]3[C@@H]2CC[C@]2(C)C(c4cccnc4)=CC[C@@H]32)C1 | 15.8
15 | O=C(O)[C@H]1C[C@@H](CP(=O)(O)O)CCN1 | 7.25
16 | COc1ccccc1Oc1c(NS(=O)(=O)c2ccc(C(C)(C)C)cc2)nc(-c2ncccn2)nc1OCCO | 22.5
17 | NC(=O)NC1NC(=O)NC1=O (stereo not drawn) | 1.79
18 | CC(C)COc1ccc(CNC(=O)N(Cc2ccc(F)cc2)C2CCN(C)CC2)cc1 | -8.99
19 | CCCCC(=O)NCCc1c(Cc2ccccc2)[nH]c2ccccc12 | -8.08
20 | CCCc1c(OCC(O)COc2ccc3c(=O)cc(C(=O)O)oc3c2CCC)ccc(C(C)=O)c1O (stereo not drawn) | 22.7
21 | CC(C)c1onc(-c2c(Cl)cccc2Cl)c1COc1ccc(/C=C/c2cccc(C(=O)O)c2)c(Cl)c1 | 3.22
22 | O=C(Nc1ccccc1)c1cc([N+](=O)[O-])ccc1Cl | -6.48
23 | Oc1ccc(OCc2ccccc2)cc1 | 98.1

Row | SMILES | inhibition [%]
24 | NC(=O)Nc1sc(-c2ccc(F)cc2)cc1C(N)=O | 81.4
25 | CCCn1c(=O)c2nc(C34CC5CC(CC3C5)C4)[nH]c2n(CCC)c1=O | 2.81
26 | CC(C)CN(C[C@@H](O)[C@H](Cc1ccccc1)NC(=O)O[C@H]1CCOC1)S(=O)(=O)c1ccc(N)cc1 | 1.38
27 | CCC[C@@H](NC(=O)N1C(=O)C(CC)(CC)[C@@H]1Oc1ccc(C(=O)N2CCN(C)CC2)cc1)c1ccc2c(c1)OCO2 | 9.19
28 | N[C@@H](C(=O)O)c1ccc(O)c(C(=O)O)c1 | 1.46
29 | Nc1nc(Nc2ccc(S(N)(=O)=O)cc2)nn1C(=O)c1c(F)cccc1F | 38.5
30 | Cc1cccc(C)c1NC(=O)c1ccc(N)cc1 | 7.12
31 | Oc1cc(O)c2c(c1)O[C@H](c1ccc(O)c(O)c1)[C@H](O)[C@H]2c1c(O)cc(O)c2c1O[C@H](c1ccc(O)c(O)c1)[C@H](O)C2 | 11
32 | Cc1sc2c(c1C)C(c1ccc(Cl)cc1)=N[C@@H](CC(=O)Nc1ccc(OCCOCCOCCOCCNc3cccc4c3C(=O)N(C3CCC(=O)NC3=O)C4=O)cc1)c1nnc(C)n1-2 (stereo partly drawn) | 9.19
33 | C[C@@H]1CC(=O)c2c(ccc3c2C(=O)c2cccc(O)c2C3=O)C1 | 113
34 | C[C@@H](c1nc(-c2ccc(C#N)cc2)cs1)[C@](O)(Cn1cncn1)c1cc(F)ccc1F | 13.7
35 | NS(=O)(=O)C#Cc1ccccc1 | -0.7
36 | C#CCN1C(C)=C(C(=O)OC)C(c2cccc([N+](=O)[O-])c2)C(C(=O)OCC)=C1C (stereo not drawn) | -1.94
37 | N#C/C(=C\c1ccc(O)c(O)c1)C(=O)NCCCc1ccccc1 | 88.2
38 | Cc1ccc(Sc2ccccc2N2CCNCC2)c(C)c1 | -7.14
39 | CC1=C(/C=C/C(=C/C=C/C(C)=C/C(=O)O)c2ccc(C)cc2)C(C)(C)CCC1 | 32.2
40 | O=C1c2ccccc2C(=O)C1c1ccc(Br)cc1 | 95.5
41 | CC(=O)NC[C@H]1CN(c2ccc(N3CCSCC3)c(F)c2)C(=O)O1 | 9.47
42 | CCOC(=O)c1ncc2[nH]c3cccc(OC(C)C)c3c2c1C | -0.9
43 | O=C(O)Cc1sc(-c2ccccc2)nc1-c1ccc(Cl)cc1 | -4.01
44 | CCn1c2ccccc2c2cc(CNC)ccc21 | -7.52
45 | C=CCNC(=O)c1cc([N+](=O)[O-])cc2c(=O)[nH]c(Nc3ccc(Cl)c(Cl)c3)nc12 | 17.8
46 | Nc1cc2c3ccccc3ccc2c2ccccc12 | 96

Row | SMILES | inhibition [%]
47 | C=CCNc1nc(NCC=C)nc(N2CCN(C(c3ccc(F)cc3)c3ccc(F)cc3)CC2)n1 | -4.35
48 | Cc1nc2n(c(=O)c1CCN1CCC(c3noc4cc(F)ccc34)CC1)CCCC2O (stereo not drawn) | -9.07
49 | COc1ccc([C@@H]2Sc3ccccc3N(CCN(C)C)C(=O)[C@@H]2OC(C)=O)cc1 | 10.1
50 | O=c1[nH]c2ccccc2n1C1CCN(CCOc2ccccc2)CC1 | 20.9
51 | O=C1NC(=O)C(c2ccccc2[N+](=O)[O-])=C1Nc1ccc(O)c(Cl)c1 | 3.99
52 | Cn1ccnc1S | -0.6
53 | Cc1cc(O)c(C(C)C)cc1Cl | 35.2
54 | CN(C(=O)C(Cl)Cl)c1ccc(OC(=O)c2ccco2)cc1 | 5.17
55 | c1ccc2cc(C3=NCCN3)ncc2c1 | 3.66
56 | NCCNS(=O)(=O)c1ccc(Cl)c2ccncc12 | 8.69
57 | CCCn1c(=O)[nH]c2nc(-c3ccc(S(=O)(=O)N4CCN(c5ccc(Cl)cc5)CC4)cc3)[nH]c2c1=O | 3.66
58 | O=c1cc(-c2ccccc2)oc2cc(O)cc(O)c12 | 101
59 | CN1CCCN=C1/C=C/c1cccc(O)c1 | 74.1
60 | N#Cc1c(O)c2c(-c3ccc(-c4ccccc4O)cc3)csc2[nH]c1=O | 94.5
61 | CCN(CC)CCOC(=O)C(Cc1cccc2ccccc12)CC1CCCO1 (stereo not drawn) | 2
62 | CN1C(=O)c2c(nn(Cc3ccc(-c4cccc(F)n4)cc3)c2Nc2ccccc2)N2C1=N[C@@H]1CCC[C@@H]12 | -2.77
63 | CCOc1ccccc1OCC1CNCCO1 (stereo not drawn) | -0.93
64 | Clc1ccc2nsnc2c1NC1=NCCN1 | -9.25
65 | O=C(O)c1cc(O)c2c(Cl)cc(Cl)cc2n1 | 6.69
66 | COc1ccc(-c2coc3cc(O)ccc3c2=O)cc1 | 99.6
67 | CCS(=O)(=O)c1cccc(-c2cc(C(=O)NC3CCN(C)CC3)c(C)c3[nH]c4ncc(C)cc4c23)c1 | 12.4
68 | Cc1cccc(Nc2nc(-c3ccncc3)cs2)c1 | 91.1
